# TROY signal inh – blocks TROY-dependent signaling in reporter cells; Q293 LMP1-TROYcd NF-kB luciferase reporter, 4 h; inhibition, % at 10 µM; 360,000 tested, 0.98% active;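 active means compounds whose plate-normalised and pattern-corrected inhibition of the luciferase reporter signal at the single screening dose is 50% or more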
# Shn3 3UTR inh – reduces Shn3 3'UTR luciferase signal in osteoblasts; inhibition, % at 12.5 µM; 360,000 tested, 0.52% active; Clone20 osteoblast Shn3 3'UTR firefly luciferase, 24 h; AID 588674;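 active means mean inhibition of at least 75% with every replicate also reaching 75%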;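 further: 0% = median of neutral control wells and 100% = pilot-screen positive control compound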
# EBV LMP1 NFkB – reduces LMP1-driven NF-kappaB luciferase signal. LMP1-induced NF-kappaB luciferase reporter cells, luminescence. inhibition, % at 12.5 µM. AID 504558. 350,000 tested, 0.69% active; in the data active means inhibition above about 41%;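 further: 0% = neutral control wells and 100% = reference inhibitor control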
# HIF-2a inh – HIF-2a inhibition; 786-0 RCC cells HIF-2a reporter, luciferase luminescence, overnight; inhibition, % at 18.8 µM; 360,000 tested, 0.72% active; AID 624352;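 active means inhibition of the luminescence signal of 40% or more relative to plate controls, in a single-dose primary screen at 18.75 µM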
# TWEAK-Fn14 inh – inhibitors of TWEAK-Fn14 interaction signaling; inhibition, % at 10 µM; TWEAK-stimulated Fn14 reporter cells, luciferase luminescence, 8 h; AID 1159606; 360,000 tested, 2% active; in the data active means inhibition above about 50%
# TRPM1 prom inh – reduces MITF-dependent TRPM1 promoter luciferase signal; SK-MEL-5 TRPM1 promoter luciferase, 24 h; inhibition, % at 12.5 µM; 330,000 tested, 0.83% active; AID 488899;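 active means mean inhibition across replicates of 60% or more, whatever share of single replicates reaches that level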
# Mdm2 MdmX conf – Mdm2/MdmX (human) interaction inhibition, confirmed. shares compounds with HIF-2a inh. SaOS-2 split-luciferase Mdm2/MdmX complementation, luminescence. inhibition, % at 8 µM. 740 tested, 99% active;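 active means mean inhibition of the luminescence signal across two replicates at or above 26 percent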
# HIF-2a conf – HIF-2a inhibition, single concentration confirmation; shares compounds with HIF-2a inh; 786-0 RCC cells, HIF-2a luciferase reporter luminescence, overnight; inhibition, % at 18.8 µM; 1,800 tested, 56% active; AID 651580;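 active means mean inhibition across four replicates of at least 40 percent at the single tested concentration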
# HIF-1a cs – counter-screen for HIF-2a inhibitors: HIF-1a inhibition in MiaPaCa-2 cells. shares compounds with HIF-2a inh. MiaPaCa-2 HIF-1a luciferase reporter, desferoxamine, overnight. inhibition, % at 18.8 µM. 1,800 tested, 72% active. AID 651589;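 active means mean inhibition of the reporter signal across four replicates at the single tested dose of 50% or more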
# An asterisk follows results filed as active; nt = no result given; ! = not confirmed by another sample. Most compounds without a hit are left out; they make up all but 3.4% or so of the library.
SMILES,TROY signal inh,Shn3 3UTR inh,EBV LMP1 NFkB,HIF-2a inh,TWEAK-Fn14 inh,TRPM1 prom inh,Mdm2 MdmX conf,HIF-2a conf,HIF-1a cs
CC(=O)c1ccc(NC2=C(N3CCOCC3)C(=O)c3ccccc3C2=O)cc1,17,-29,-5,-34,28,18,nt,nt,nt
Cc1ccc(Cl)cc1NC1=C/C(=N\S(=O)(=O)c2cccs2)c2ccccc2C1=O,71*,97*,60*!,90*,100*,90*,102*,nt,nt
N#Cc1ccc(/C=C/C(=O)c2ccccc2)cc1,17,31,3,87*,15,6,nt,-63,65*
COC(=O)COc1ccc(/C=N/NC(=O)c2ccc(N(Cc3ccccc3)S(C)(=O)=O)cc2)cc1,6,15,-2,64*,0,6,nt,19,-3
c1cncc(-c2ccc3ncnc(NCc4cccs4)c3c2)c1,11,15,21,17,20,9,nt,nt,nt
N#Cc1ccccc1COc1ccc(/C=C/C(=O)O)cc1,29,42,25,87*,74*,55,nt,89*,56*
COc1ccc2[nH]c(C(=O)N/N=C/c3ccccc3OC)cc2c1,-9,-35,-39,-34,21,8,nt,nt,nt
CC(=O)Nc1ccc(NC(=O)COC(=O)c2ccc(S(=O)(=O)N(C)c3ccccc3)cc2)cc1,0,15,-3,-1,-4,4,nt,nt,nt
COc1ccc(-c2nc(CN3CCN(c4ccccc4OC)CC3)c(C)o2)cc1,-13,20,10,6,-19,16,nt,nt,nt
Cn1nnnc1Sc1ncnc2scc(-c3ccc(F)cc3)c12,29,93*,71*,78*,57*,83*,103*,nt,nt
CCOC(=O)C1=C(C)N=c2sc(=Cc3cc(Cl)c(OCC(=O)O)c(Cl)c3)c(=O)n2C1c1cccc(OC)c1 (stereo not drawn),41,-18,nt,44*,25,nt,nt,46*,24
COc1cccc(-c2nnc(SCc3ccc(C#N)cc3)n2Cc2ccco2)c1,-5,13,7,44*,-2,5,nt,31,41
O=C(NCCCN1CCCC1)c1[nH]c(C(F)(F)F)nc1-c1ccccc1,-1,-5,nt,14,6,nt,nt,nt,nt
O=C(OCC(F)(F)F)c1cccc(COc2ccc3ccccc3c2)c1,-53,80,79*,83*,-2,91*,nt,90*,-52
COc1ccc(C(=O)/C=C/C(=O)N(CC(=O)NCCC(C)C)Cc2cccs2)c(O)c1,-25,98*,16,96*,14,84*,nt,91*,56*
CCOC(=O)c1ccc(-c2ccc(N3C(c4cccc(OC)c4)=Cc4ccc(F)cc4C3CC(C)=O)cc2)cc1F (stereo not drawn),29,nt,nt,65*,36,nt,nt,26,27
COc1ccc(C(=O)NCCNc2nc3cc(C)cc(C)c3cc2C#N)c(OC)c1,nt,nt,nt,66*,nt,nt,nt,82*,98*
CSc1cnn(CCC#N)c(=O)n1,-8,nt,nt,5,4,nt,nt,nt,nt
Cc1ccc(S(=O)(=O)c2ncccc2[N+](=O)[O-])cc1,53*,96*,29,72*,95*,77*,100*,47*,20
Cc1ccc(NC(=O)CSc2nc3ccccc3c(=O)n2CCCN2CCCCC2)cc1Cl,-6,21,-16,4,-58,13,103*,nt,nt
CCCCn1cnc2c(SCc3ccc(Br)cc3)nc(N)nc21,-16,24,8,-95,11,-39,nt,nt,nt
COc1cccc(C(C(=O)NCc2ccccc2)N2CCN(c3ccccc3F)CC2)c1OC (stereo not drawn),nt,nt,nt,10,nt,nt,nt,nt,nt
Fc1cccc(/C=N/Nc2nncc3ccccc23)c1,-33,4,-9,-94,46,-15,nt,nt,nt
Oc1ccc(Cl)cc1CNCc1ccc(Cl)cc1,-14,-36,6,-37,2,-8,nt,nt,nt

# Screening results: PubChem BioAssay, several laboratories
